From ChEMBL document CHEMBL3988442, “University of Dundee, Small-Polar-MMV Screening Library” (2021)
For some of these results: Potency and affinity values are given separately.

Assays:
Set-up in all cases: scale not given: direction of the effect not stated beside the values
[1] = target: Protein translocase subunit SecA (Escherichia coli (strain K12)) (UniProt P10408); assay: Assay to Identify E. coli SecA ATPase Inhibitors; assay type: functional; settings: 30 µM
[2] = target: T1, Ubiquitin-activating enzyme e1, putative (Leishmania donovani (strain BPK282A1)) (UniProt E9BSI1); assay: Leishmania donovani Ubiquitin Activating Enzyme (LdE1); assay type: functional; settings: 30 µM
T1 sequence (whole entry): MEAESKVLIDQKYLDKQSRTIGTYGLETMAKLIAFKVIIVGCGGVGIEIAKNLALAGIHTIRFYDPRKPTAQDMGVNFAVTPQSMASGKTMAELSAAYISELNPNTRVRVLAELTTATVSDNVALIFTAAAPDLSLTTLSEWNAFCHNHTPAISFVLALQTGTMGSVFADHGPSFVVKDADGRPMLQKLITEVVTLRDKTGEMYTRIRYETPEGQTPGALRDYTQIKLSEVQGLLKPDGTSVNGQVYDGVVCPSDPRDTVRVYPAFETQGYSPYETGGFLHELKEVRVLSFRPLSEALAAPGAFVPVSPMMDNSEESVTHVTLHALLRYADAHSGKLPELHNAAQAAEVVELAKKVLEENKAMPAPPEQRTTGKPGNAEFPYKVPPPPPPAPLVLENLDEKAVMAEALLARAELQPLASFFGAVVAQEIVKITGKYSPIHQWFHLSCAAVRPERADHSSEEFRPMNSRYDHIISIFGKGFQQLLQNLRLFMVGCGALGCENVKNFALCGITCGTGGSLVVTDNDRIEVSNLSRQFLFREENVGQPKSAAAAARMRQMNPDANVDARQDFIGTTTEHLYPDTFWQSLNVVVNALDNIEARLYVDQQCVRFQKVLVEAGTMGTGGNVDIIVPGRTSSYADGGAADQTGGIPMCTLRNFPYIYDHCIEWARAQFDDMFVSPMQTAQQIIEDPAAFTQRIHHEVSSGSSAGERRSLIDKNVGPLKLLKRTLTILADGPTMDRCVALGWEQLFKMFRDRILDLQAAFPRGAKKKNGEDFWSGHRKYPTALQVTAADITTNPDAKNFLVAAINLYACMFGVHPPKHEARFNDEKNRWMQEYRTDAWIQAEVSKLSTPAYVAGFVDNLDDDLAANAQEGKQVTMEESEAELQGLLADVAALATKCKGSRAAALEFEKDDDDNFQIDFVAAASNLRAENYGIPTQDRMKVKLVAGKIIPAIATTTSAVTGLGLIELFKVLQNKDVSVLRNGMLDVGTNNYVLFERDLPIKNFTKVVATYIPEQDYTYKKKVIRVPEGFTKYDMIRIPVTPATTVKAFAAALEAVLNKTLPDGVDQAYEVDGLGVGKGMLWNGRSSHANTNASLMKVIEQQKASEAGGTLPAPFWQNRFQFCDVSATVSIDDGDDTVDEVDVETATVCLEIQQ

[3] = target: AMP-activated protein kinase, AMPK (Homo sapiens) (UniProt P54646+O43741+P54619+Q9UGJ0+Q9Y478+Q13131+Q9UGI9); assay: AMP-dependent Kinase enzyme assay. An in vitro enzyme assay that detects ADP turnover that is directly proportional to AMPK activity. This uses naive AMPK that is activated during the assay with MK-8722; assay type: functional; settings: 30 µM
[4] = target: Sialic acid-binding Ig-like lectin 9 (Homo sapiens) (UniProt Q9Y336); assay: Hs-Siglec9 ALPHAscreen SOP 20170721; settings: 10 µM
Chain of Sialic acid-binding Ig-like lectin 9 (Homo sapiens) (Q9Y336 whole entry): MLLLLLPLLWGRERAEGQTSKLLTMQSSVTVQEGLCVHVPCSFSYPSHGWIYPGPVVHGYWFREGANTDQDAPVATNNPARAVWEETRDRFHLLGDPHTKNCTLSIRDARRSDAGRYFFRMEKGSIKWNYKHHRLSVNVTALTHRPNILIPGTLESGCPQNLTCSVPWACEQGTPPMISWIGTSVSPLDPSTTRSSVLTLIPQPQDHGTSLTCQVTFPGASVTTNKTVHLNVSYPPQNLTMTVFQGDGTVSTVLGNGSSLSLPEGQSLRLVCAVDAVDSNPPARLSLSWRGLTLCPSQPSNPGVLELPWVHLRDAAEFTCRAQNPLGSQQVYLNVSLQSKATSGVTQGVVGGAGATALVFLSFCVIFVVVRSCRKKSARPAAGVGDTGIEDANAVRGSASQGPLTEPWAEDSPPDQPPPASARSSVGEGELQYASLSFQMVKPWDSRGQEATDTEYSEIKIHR

Trypanosoma cruzi = assay: Trypanosoma cruzi phosphomannomutase and mannose-1-phosphate guanylyltransferase assay; assay type: functional; settings: 10 µM
[5] = target: T2, Arginase-2, mitochondrial (Homo sapiens) (UniProt P78540); assay: in vitro enzyme assay to detect the production of urea directly proportional to the activity of Arginase II; assay type: functional; settings: 33.3 µM; further: in the data most compounds retested in dose-response had high values
T2 sequence (whole entry): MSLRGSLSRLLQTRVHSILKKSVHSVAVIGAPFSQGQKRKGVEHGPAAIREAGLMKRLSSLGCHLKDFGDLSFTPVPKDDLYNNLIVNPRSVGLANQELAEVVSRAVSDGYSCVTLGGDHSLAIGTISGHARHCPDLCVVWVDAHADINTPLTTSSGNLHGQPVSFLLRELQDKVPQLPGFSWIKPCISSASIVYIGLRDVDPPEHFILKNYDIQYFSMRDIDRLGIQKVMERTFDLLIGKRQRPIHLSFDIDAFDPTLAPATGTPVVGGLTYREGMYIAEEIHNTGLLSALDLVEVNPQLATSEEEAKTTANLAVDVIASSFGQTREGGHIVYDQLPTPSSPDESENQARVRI

[6] = target: T3, Proteasome subunit beta (Trypanosoma cruzi) (UniProt O96673); assay: Trypanosoma cruzi proteasome chymotrypsin-like activity (TcProtChymo) assay.; further: in the data most compounds retested in dose-response had high values; assay type: functional; settings: 9.37 µM
T3 sequence (whole entry): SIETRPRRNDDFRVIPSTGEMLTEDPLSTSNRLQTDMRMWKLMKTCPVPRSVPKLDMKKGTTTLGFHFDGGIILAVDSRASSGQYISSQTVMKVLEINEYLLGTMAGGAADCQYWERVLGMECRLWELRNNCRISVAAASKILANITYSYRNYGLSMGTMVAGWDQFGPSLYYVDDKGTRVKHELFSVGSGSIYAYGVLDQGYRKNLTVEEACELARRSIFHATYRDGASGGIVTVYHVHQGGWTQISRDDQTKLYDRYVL

Homo sapiens = species on record: Homo sapiens; assay: To identify inhibition of the IFN signalling (Jak-Stat) pathway via expression of an eGFP reporter gene under the control of an IFN-stimulated response element (ISRE) containing MxA promoter.; assay type: functional; settings: 30 µM
[7] = target: T4, Tyrosyl-tRNA synthetase, putative (Trypanosoma cruzi (strain CL Brener)) (UniProt Q4DSP6); assay: Trypanosoma cruzi tyrosyl tRNA synthetase (TcYRS) _High Tyrosine SOP; assay type: functional; settings: 30 µM; further: in the data most compounds retested in dose-response had high values
T4 sequence (whole entry): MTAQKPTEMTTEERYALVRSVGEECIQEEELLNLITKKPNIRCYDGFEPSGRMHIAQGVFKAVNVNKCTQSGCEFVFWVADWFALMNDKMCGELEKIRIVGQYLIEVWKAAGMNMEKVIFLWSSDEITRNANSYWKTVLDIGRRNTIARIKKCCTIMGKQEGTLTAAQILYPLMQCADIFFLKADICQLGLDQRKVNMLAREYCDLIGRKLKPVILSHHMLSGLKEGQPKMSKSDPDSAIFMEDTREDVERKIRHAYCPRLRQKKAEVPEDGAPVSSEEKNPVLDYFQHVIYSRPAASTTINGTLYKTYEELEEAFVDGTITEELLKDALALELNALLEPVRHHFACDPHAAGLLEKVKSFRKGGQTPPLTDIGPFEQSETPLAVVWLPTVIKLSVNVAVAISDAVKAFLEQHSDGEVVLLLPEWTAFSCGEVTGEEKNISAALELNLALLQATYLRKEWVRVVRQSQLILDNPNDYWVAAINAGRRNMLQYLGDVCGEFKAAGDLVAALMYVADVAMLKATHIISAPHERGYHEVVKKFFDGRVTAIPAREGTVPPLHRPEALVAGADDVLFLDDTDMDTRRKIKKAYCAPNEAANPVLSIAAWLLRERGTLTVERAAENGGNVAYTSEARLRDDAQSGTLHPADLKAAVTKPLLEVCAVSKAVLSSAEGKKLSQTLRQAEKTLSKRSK

[8] = target: T4, Tyrosyl-tRNA synthetase, putative (Trypanosoma cruzi (strain CL Brener)); assay: Trypanosoma cruzi tyrosyl tRNA synthetase (TcYRS) SOP; assay type: functional; settings: 30 µM
[9] = target: Chromo domain-containing protein 1 (Saccharomyces cerevisiae (strain ATCC 204508 / S288c) (Baker's yeast)) (UniProt P32657); assay: ScCHD-1 Enzyme Inhibition Assay; assay type: functional; settings: 30 µM; further: in the data most compounds retested in dose-response had high values
Chain of Chromo domain-containing protein 1 (Saccharomyces cerevisiae (strain ATCC 204508 / S288c) (Baker's yeast)) (P32657 whole entry, the tested form may be a part): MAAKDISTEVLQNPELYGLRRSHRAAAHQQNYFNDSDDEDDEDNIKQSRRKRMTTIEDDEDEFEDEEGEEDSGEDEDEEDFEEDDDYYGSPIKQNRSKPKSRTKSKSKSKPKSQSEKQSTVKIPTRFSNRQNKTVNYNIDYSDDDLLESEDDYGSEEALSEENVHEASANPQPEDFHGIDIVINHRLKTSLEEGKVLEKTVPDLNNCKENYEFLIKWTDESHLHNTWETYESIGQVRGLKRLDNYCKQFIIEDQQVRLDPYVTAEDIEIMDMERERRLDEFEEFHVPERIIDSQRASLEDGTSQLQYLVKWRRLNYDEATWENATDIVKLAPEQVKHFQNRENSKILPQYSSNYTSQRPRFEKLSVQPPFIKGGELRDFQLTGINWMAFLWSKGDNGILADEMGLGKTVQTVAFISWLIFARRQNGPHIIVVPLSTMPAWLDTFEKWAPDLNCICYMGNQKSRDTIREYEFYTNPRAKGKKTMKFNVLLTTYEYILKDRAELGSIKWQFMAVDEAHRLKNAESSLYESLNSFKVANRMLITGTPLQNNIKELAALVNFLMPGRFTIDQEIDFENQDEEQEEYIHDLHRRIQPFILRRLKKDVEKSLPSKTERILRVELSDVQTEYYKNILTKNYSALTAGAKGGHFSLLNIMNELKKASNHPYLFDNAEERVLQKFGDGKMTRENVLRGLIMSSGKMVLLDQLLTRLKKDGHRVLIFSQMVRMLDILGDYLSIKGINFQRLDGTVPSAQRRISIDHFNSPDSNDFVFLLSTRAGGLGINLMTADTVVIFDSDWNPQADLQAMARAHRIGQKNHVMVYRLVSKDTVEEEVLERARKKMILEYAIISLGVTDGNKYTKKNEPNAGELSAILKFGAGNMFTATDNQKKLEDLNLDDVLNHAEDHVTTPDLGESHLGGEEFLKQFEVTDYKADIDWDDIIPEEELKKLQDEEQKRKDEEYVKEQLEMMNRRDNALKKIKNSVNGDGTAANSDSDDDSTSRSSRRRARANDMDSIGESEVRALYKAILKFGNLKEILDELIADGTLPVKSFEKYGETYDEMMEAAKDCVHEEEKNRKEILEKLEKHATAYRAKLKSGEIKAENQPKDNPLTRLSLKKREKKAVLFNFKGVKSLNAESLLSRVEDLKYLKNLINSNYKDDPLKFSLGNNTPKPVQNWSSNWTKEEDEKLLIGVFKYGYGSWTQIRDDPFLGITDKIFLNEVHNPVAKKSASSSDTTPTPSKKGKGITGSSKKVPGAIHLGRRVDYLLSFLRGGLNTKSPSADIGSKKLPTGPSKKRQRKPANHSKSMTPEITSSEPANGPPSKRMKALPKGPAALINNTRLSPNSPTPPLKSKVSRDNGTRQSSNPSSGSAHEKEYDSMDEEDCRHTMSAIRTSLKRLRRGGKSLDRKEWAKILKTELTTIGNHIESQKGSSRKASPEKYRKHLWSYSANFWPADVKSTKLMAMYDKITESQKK

Chain of Protein translocase subunit SecA (Escherichia coli (strain K12)) (P10408 whole entry): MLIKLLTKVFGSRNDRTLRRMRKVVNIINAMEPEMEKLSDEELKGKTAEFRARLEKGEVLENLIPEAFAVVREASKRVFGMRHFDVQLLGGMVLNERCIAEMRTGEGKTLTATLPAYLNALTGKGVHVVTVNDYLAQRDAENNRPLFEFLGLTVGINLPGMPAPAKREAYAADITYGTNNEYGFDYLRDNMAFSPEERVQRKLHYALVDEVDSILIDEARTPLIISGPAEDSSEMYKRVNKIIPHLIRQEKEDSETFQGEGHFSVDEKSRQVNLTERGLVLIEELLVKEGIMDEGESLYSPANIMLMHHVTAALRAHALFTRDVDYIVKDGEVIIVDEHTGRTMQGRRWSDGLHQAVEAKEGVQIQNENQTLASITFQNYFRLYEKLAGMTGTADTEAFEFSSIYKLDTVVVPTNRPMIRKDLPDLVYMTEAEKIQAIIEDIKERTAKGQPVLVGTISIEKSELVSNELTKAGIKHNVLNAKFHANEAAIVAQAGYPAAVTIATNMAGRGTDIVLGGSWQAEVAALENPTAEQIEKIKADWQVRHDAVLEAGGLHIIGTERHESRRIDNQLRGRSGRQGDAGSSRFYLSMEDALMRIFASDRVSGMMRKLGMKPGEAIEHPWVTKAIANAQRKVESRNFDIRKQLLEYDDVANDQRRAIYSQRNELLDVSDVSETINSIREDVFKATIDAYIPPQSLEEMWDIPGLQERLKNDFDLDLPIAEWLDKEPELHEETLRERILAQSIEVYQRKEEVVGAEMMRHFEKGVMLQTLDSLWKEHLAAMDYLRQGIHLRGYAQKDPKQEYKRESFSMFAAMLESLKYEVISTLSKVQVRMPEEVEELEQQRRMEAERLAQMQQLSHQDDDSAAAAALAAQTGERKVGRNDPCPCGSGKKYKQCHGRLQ

SMILES | Percent Effect [1] [%] | Percent Effect [2] [%] | Percent Effect [3] [%] | Percent Effect [4] [%] | Percent Effect (Trypanosoma cruzi) [%] | Percent Effect [5] [%] | Percent Effect [6] [%] | Percent Effect (Homo sapiens) [%] | Percent Effect [7] [%] | Percent Effect [8] [%] | Percent Effect [9] [%]
CCc1ccc(NC(=O)N2C[C@H]3C[C@H](C(=O)NC)[C@@H](C2)O3)cc1 | 0.946 | 2.6 | 6.04 | -3.01 | -0.0986 | 0.645 | 5.4 | 11.2 | 1.06 | 6.41 | 93.4
Cc1nc2cc(C3CCN(Cc4cccc(F)c4F)C3)nn2c(O)c1C (stereo unspecified) | -0.873 | 12.2 | 12.9 | -3.49 | 0.988 | -1.16 | 2.81 | 10.8 | 3.23 | 11.7 | -14.4
COC1CCN(C(=O)CCc2c(C)nc3ccnn3c2C)CC1 | -0.424 | 5.26 | 1.13 | -0.445 | -3.64 | 5.4 | 1.95 | -10.2 | 4.43 | 6.17 | 5.83
COCc1nc(C(=O)N2CCCCC2Cn2cc(C)cn2)cs1 (stereo unspecified) | -5.14 | -2.6 | 6.14 | -7.79 | -5.19 | -1.47 | 5.42 | 6.8 | -1.91 | -4.71 | -21.5
Cc1cc(CN2CCC(CNC(=O)c3nccc4ccccc34)C2)[nH]n1 (stereo unspecified) | 1.25 | 10.8 | -15.5 | 7.44 | 4.2 | 15.6 | 12.3 | 26.4 | 11.8 | 25.9 | -2.74
CNc1nc2c(s1)C(c1cccc(F)c1F)CC(=O)N2 (stereo unspecified) | -2.38 | 13.2 | -61.3 | -2.61 | 0.876 | 4.73 | 18.9 | 7.67 | -11.7 | -13 | -8.74
CCOC(CC)C(=O)NCCC(=O)N1CCN(c2ncccn2)CC1 (stereo unspecified) | -2.66 | 2.63 | 4.87 | 5.24 | 5.94 | 0 | 7.19 | 0.555 | 3.19 | 5.2 | 1.78
CCc1c(C(=O)N2CCCN(C(C)=O)CC2)cnn1C(C)(C)C | -5.01 | 23.7 | -6.43 | 9.75 | 3.27 | 1.08 | 6.68 | -2.15 | 7.39 | 25.9 | -9.24
CC1(C(=O)N2CCOCC2)CN(Cc2ccccn2)CCO1 (stereo unspecified) | -7.59 | 1.35 | -5.87 | -5.46 | -4.35 | -5.8 | 9.52 | 24.2 | 1.07 | -3.9 | 6.62
Cc1cccc(C(=O)NCCCN2CCN(c3ccccc3)CC2)c1 | -2.4 | 10.4 | -2.04 | -11.3 | -7 | 5.81 | 12.7 | 13.6 | 1.06 | 8.97 | -9.93
O=C1CC2(CCN(CC3CC3)C2)CN1c1cccc(F)c1 (stereo unspecified) | -0.129 | 10.8 | -7.34 | 0.348 | -3.81 | 1.24 | 4.38 | -6.1 | 3.23 | 11.1 | -0.923
